This is an account of results in PubChem BioAssay.

For orientation: inhibition means the change of the read-out against control, counted positive when it falls.

Values without a mark were called inactive. Activity calls are given as the source filed them.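 Rule for the calls, unless noted: active = fluorescence slope after compound addition differing from the mean of all screened samples at 99.7% confidence, in either direction; inactive = the rest.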

One assay deals with Alpha-2C adrenergic receptor (Homo sapiens) (UniProt P18825). Briefly: modulators of alpha2C/GIRK thallium flux, primary screen, cell-based, HEK293 alpha2C/GIRK1/2 (AID 624).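 Note: slope of fluorescence ratio to pre-addition baseline per second over 15 to 24 s.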 Particulars: thallium flux BTC fluorescence, at 10 µM, actives lie on both sides.
Alpha-2C adrenergic receptor (Homo sapiens), sequence (P18825 whole entry, looked up): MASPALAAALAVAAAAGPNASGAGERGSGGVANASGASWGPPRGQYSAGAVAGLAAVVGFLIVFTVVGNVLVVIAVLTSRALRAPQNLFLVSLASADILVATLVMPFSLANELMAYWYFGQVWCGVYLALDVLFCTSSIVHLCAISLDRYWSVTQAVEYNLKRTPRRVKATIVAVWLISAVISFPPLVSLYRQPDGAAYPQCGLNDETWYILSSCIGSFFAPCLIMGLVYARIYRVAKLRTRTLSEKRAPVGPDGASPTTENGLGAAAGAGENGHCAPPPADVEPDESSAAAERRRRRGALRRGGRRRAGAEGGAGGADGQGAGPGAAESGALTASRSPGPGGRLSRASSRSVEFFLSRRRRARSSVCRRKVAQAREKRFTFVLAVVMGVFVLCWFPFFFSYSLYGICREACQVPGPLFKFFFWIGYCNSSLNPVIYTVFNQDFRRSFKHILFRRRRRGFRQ
Consider `COc1ccc(C2SCC(=O)Nc3c2c(=O)[nH]n3C2CCCCCC2)cc1OC` (stereo unspecified), for which the slope was 0.00412.
On the same count and under the same terms, as for `Cc1cnn(C2CCN(C)CC2)c1N`, the figure is 0.00651; as for `O=C1CC(N2CCC(n3c(=O)[nH]c4ccccc43)CC2)C(=O)N1c1ccc(F)cc1` (stereo unspecified), 0.0029.
The same measure, in the same setting: as for `CCNc1ccc(P(=S)(N(C)C)N(C)C)cc1`, the figure is 0.00749; as for `c1ccc(C2NCc3ccccc3-n3cccc32)cc1` (stereo unspecified), 0.00504.
Still for that read-out and setting: as for `CC(=O)Nc1ccc(OC(=O)c2ccccc2N)cc1`, the figure is 0.00336.
Take `CCOCC(=O)NC1CCSC1=O` (stereo unspecified): the slope was 0.00601.
Still for that read-out and setting: as for `CN1CCN(c2nc3ccccc3c(=O)n2-c2ccccc2)CC1`, the figure is 0.00748; as for `O=c1[nH]c(=O)n(CCc2ccc(F)cc2)c(O)c1C=NCCCn1ccnc1`, 0.00323.
For `CCOc1c(P(=S)(N(C)C)N(C)C)c(C)nn1-c1ccccc1`, the slope is 0.0033.
The same measure, in the same setting: the same measure for `O=C(CN1C2CCC1CC(O)(c1cccnc1)C2)Nc1ccc2c(c1)OCO2` (stereo unspecified): 0.00303; for `CCN1CCN(C(=O)COc2cc(=O)n(CC)c3ccccc23)CC1`: 0.00614; for `O=C(O)C1(c2ccc(Cl)cc2)CCC1`: 0.00643.
`Cc1cccc(C2=NCC(=O)N(CC(=O)NCc3ccco3)c3sc4c(c32)CCCC4)c1`: the slope is 0.00582.
Still for that read-out and setting: as for `CP(C)(=O)CCC(=O)O`, the figure is 0.00678.
Same read-out and setting: as for `CN(C)CCc1nc2ccccc2c(=O)n1-c1ccccc1`, the figure is 0.00675; as for `CCC(=NCC1CCCO1)c1c(O)n(Cc2ccccc2)c(=O)[nH]c1=O` (stereo unspecified), 0.00608.
Regarding `CCCCCCOc1ccc(CN2CCN(C)CC2)cc1`, the slope was 0.00769.
Same read-out and setting: the same measure for `CCOC(=O)C1SC2(C(F)F)CC1(O)c1c(c(OC)c3occc3c1OC)O2` (stereo unspecified): 0.00497; for `Cc1ccc(C(=O)C2CN3CCC2CC3)cc1` (stereo unspecified): 0.00351.
On the same count and under the same terms, the same measure for `C=CCn1c(O)c(C(C)=NCCCO)c(=O)[nH]c1=O`: 0.00383.
In the case of `CC1CCC(C(=O)NC(C(=O)N2CCC3(CC2)OCCO3)C(C)C)CC1` (stereo unspecified), the slope is 0.00626.
Regarding `CCCCNC(=O)c1c(N)n(CCCOC)c2nc3ccccc3nc12`, the slope was 0.00654.
With `O=C1CC(c2ccccc2)CC(O)=C1C=NCCN1CCN(C(=O)Cc2ccccc2)CC1` (stereo unspecified), the slope was 0.00558.
Turning to `O=C(c1ccncc1)C12CN3CN(CN(C3)C1)C2`, the slope was 0.00372.
On the same count and under the same terms, as for `CCOc1ccc(-n2c(O)c(C=NCCN(CC)CC)c(=O)[nH]c2=O)cc1`, the figure is 0.00486; as for `COc1ccc(OC)c(N2C(=O)NC(=O)C(CCc3ccncc3)(CCc3ccncc3)C2=O)c1`, 0.00479; as for `CC(C)OCCCNC(=O)c1c(N)n(CC2CCCO2)c2nc3ccccc3nc12` (stereo unspecified), 0.00623.
Still for that read-out and setting: the same measure for `COc1ccccc1N1CCN(Cc2c(F)cccc2F)CC1`: 0.00585; for `O=C(c1ccc2nc(-c3ccco3)c(-c3ccco3)nc2c1)N1CCC2(CC1)OCCO2`: 0.00382; for `CC(=NCCCO)c1c(O)n(Cc2ccccc2)c(=O)[nH]c1=O`: 0.00369.
The same measure, in the same setting: as for `CCN1c2nc3ccccn3c(=O)c2CC2(C(=O)N(C)C(=O)N(C)C2=O)C1C` (stereo unspecified), the figure is 0.00491; as for `Cc1cccc(-n2c(O)c(C=NCCCN3CCOCC3)c(=O)[nH]c2=O)c1C`, 0.00546; as for `CCCCn1c(O)c(C(CC)=Nc2cccc(C(=O)O)c2)c(=O)[nH]c1=O`, 0.00652.
As for `O=C(c1cccs1)C1CN2CCC1CC2` (stereo unspecified), the slope was 0.00316.
Consider `COc1ccc(CCn2c(O)c(C=NCc3cccnc3)c(=O)[nH]c2=O)cc1OC`, for which the slope is 0.00366.
On the same count and under the same terms, as for `O=C(C(Cc1ccccc1)NS(=O)(=O)c1ccc(F)cc1)N1CCC2(CC1)OCCO2` (stereo unspecified), the figure is 0.00508; as for `O=C(NCc1ccccn1)c1ccccc1Cl`, 0.00536.

Test system in the next assay: not listed separately
Briefly: inhibitors of Sendai virus-induced IRF3 signaling, primary screen, TLR/RLR signaling modifier project, cell-based, Sendai virus stimulus, luciferase, 10K MLSCN set (AID 602276;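 active = inhibition at or above 50% at 10 µM; inactive = inhibition below 50%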;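 note: firefly luciferase from ISG56 promoter only with Renilla not read in this screen; 0% = Sendai virus plus DMSO and 100% = medium plus DMSO without virus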). The settings on record: HEK293 RL24 IRF3 luciferase reporter, at 10 µM, hits give high values.
For the molecule `COc1ccc(C2SCC(=O)Nc3c2c(=O)[nH]n3C2CCCCCC2)cc1OC` (stereo unspecified), the inhibition was 13.9%.
In the case of `Cc1cnn(C2CCN(C)CC2)c1N`, the inhibition is -8.1%.
On to `O=C1CC(N2CCC(n3c(=O)[nH]c4ccccc43)CC2)C(=O)N1c1ccc(F)cc1` (stereo unspecified), for which the inhibition was 6.41%.
On the same count and under the same terms, the same measure for `CCNc1ccc(P(=S)(N(C)C)N(C)C)cc1`: 10.5%; for `c1ccc(C2NCc3ccccc3-n3cccc32)cc1` (stereo unspecified): 6.74%.
Still for that read-out and setting: the same measure for `CC(=O)Nc1ccc(OC(=O)c2ccccc2N)cc1`: 3.45%; for `CCOCC(=O)NC1CCSC1=O` (stereo unspecified): 18.6%; for `CN1CCN(c2nc3ccccc3c(=O)n2-c2ccccc2)CC1`: 845% [above what the read-out allows, likely interference] (active).
On the same count and under the same terms, the same measure for `O=c1[nH]c(=O)n(CCc2ccc(F)cc2)c(O)c1C=NCCCn1ccnc1`: 13.3%.
Consider `CCOc1c(P(=S)(N(C)C)N(C)C)c(C)nn1-c1ccccc1`, for which the inhibition is 13.8%.
Same read-out and setting: the same measure for `O=C(CN1C2CCC1CC(O)(c1cccnc1)C2)Nc1ccc2c(c1)OCO2` (stereo unspecified): 15%; for `CCN1CCN(C(=O)COc2cc(=O)n(CC)c3ccccc23)CC1`: 3.27%.
On the same count and under the same terms, the same measure for `O=C(O)C1(c2ccc(Cl)cc2)CCC1`: 12.9%; for `Cc1cccc(C2=NCC(=O)N(CC(=O)NCc3ccco3)c3sc4c(c32)CCCC4)c1`: 14.4%.
On the same count and under the same terms, the same measure for `CP(C)(=O)CCC(=O)O`: 2.85%.
On to `CN(C)CCc1nc2ccccc2c(=O)n1-c1ccccc1`, for which the inhibition was -20.1%.
On the same count and under the same terms, the same measure for `CCC(=NCC1CCCO1)c1c(O)n(Cc2ccccc2)c(=O)[nH]c1=O` (stereo unspecified): -5.89%; for `CCCCCCOc1ccc(CN2CCN(C)CC2)cc1`: 25.8%.
Still for that read-out and setting: as for `CCOC(=O)C1SC2(C(F)F)CC1(O)c1c(c(OC)c3occc3c1OC)O2` (stereo unspecified), the figure is 4.1%.
Same read-out and setting: as for `Cc1ccc(C(=O)C2CN3CCC2CC3)cc1` (stereo unspecified), the figure is 11.9%; as for `C=CCn1c(O)c(C(C)=NCCCO)c(=O)[nH]c1=O`, -1.46%.
As to `CC1CCC(C(=O)NC(C(=O)N2CCC3(CC2)OCCO3)C(C)C)CC1` (stereo unspecified), the inhibition was 5.72%.
On to `CCCCNC(=O)c1c(N)n(CCCOC)c2nc3ccccc3nc12`, for which the inhibition is -5.16%.
The same measure, in the same setting: the same measure for `O=C1CC(c2ccccc2)CC(O)=C1C=NCCN1CCN(C(=O)Cc2ccccc2)CC1` (stereo unspecified): 17.1%; for `O=C(c1ccncc1)C12CN3CN(CN(C3)C1)C2`: 10%.
Still for that read-out and setting: the same measure for `CCOc1ccc(-n2c(O)c(C=NCCN(CC)CC)c(=O)[nH]c2=O)cc1`: 0.257%; for `COc1ccc(OC)c(N2C(=O)NC(=O)C(CCc3ccncc3)(CCc3ccncc3)C2=O)c1`: 10.1%.
The same measure, in the same setting: as for `CC(C)OCCCNC(=O)c1c(N)n(CC2CCCO2)c2nc3ccccc3nc12` (stereo unspecified), the figure is 11.4%.
In the case of `COc1ccccc1N1CCN(Cc2c(F)cccc2F)CC1`, the inhibition was 15.2%.
On to `O=C(c1ccc2nc(-c3ccco3)c(-c3ccco3)nc2c1)N1CCC2(CC1)OCCO2`, for which the inhibition is -1.04%.
For `CC(=NCCCO)c1c(O)n(Cc2ccccc2)c(=O)[nH]c1=O`, the inhibition was 13%.
The same measure, in the same setting: the same measure for `CCN1c2nc3ccccn3c(=O)c2CC2(C(=O)N(C)C(=O)N(C)C2=O)C1C` (stereo unspecified): 19%; for `Cc1cccc(-n2c(O)c(C=NCCCN3CCOCC3)c(=O)[nH]c2=O)c1C`: 0.794%.
For the molecule `CCCCn1c(O)c(C(CC)=Nc2cccc(C(=O)O)c2)c(=O)[nH]c1=O`, the inhibition was 9.53%.
As for `O=C(c1cccs1)C1CN2CCC1CC2` (stereo unspecified), the inhibition was -7.76%.
For the molecule `COc1ccc(CCn2c(O)c(C=NCc3cccnc3)c(=O)[nH]c2=O)cc1OC`, the inhibition was 19.4%.
Same read-out and setting: as for `O=C(C(Cc1ccccc1)NS(=O)(=O)c1ccc(F)cc1)N1CCC2(CC1)OCCO2` (stereo unspecified), the figure is 11.2%; as for `O=C(NCc1ccccn1)c1ccccc1Cl`, 10.8%.
